Measured values: ChEMBL document CHEMBL1157539, “Thousands of chemical starting points for antimalarial lead identification” (Nature, 2010)

What was measured:
Type in all cases: functional
Plasmodium falciparum [1] = assay: GSK_TCMDC: Inhibition of Plasmodium falciparum 3D7 in whole red blood cells, using parasite LDH activity as an index of growth. Test compounds present at 2uM
Plasmodium falciparum [2] = assay: GSK_TCMDC: Inhibition of Plasmodium falciparum Dd2 in whole red blood cells, using parasite LDH activity as an index of growth. Test compounds present at 2uM
HepG2 = assay: GSK_TCMDC: Percent inhibition of human HepG2 cell line. Test compounds present at 10uM.

Row | Structure (SMILES) | Inhibition (Plasmodium falciparum [1]) [%] | Inhibition (Plasmodium falciparum [2]) [%] | Inhibition (HepG2) [%]
1 | CN(c1ccc2c(c1)nc(NC(=O)C1(c3cc(F)ccc3F)CC1)n2C)c1ccnc(Nc2cccc(CS(C)(=O)=O)c2)n1.O=C(O)C(F)(F)F | 89 | 46 | 42
2 | Cn1cccc1C(=O)NCC(CCNc1cc(=O)c2ccccc2[nH]1)NCc1cc(Br)cc(Br)c1 (configuration not stated) | 92 | 52 | 0
3 | Br.CC1(C)NC(N)=NC(=N)N1OCCCc1cc(Cl)c(Cl)cc1Cl | 95 | 96 | 55
4 | CCCCCCNC(=O)C1Cc2c([nH]c3ccc(Br)cc23)C2(CCN(CCc3ccccc3)CC2)N1 (configuration not stated) | 100 | 94 | 36
5 | CCN1CCN(CCCNc2c3ccc(Cl)cc3nc3ccc(OC)cc23)CC1.Cl | 97 | 100 | 34
6 | O=C(NCC1CCN(Cc2ccc3c(c2)OCCO3)C1)c1cc(-c2cccc(C(F)(F)F)c2)cs1.O=C(O)C(F)(F)F (configuration not stated) | 100 | 1 | 31
7 | COc1ccc(C(c2ccc(N(C)C)cc2)c2ccc(N(C)C)cc2)cc1 | 100 | 99 | 72
8 | CCCOc1ccc(C=C(CC(=O)O)c2nc3ccccc3s2)cc1OCC | 89 | 84 | 7
9 | Cc1cc(N)c2cc(NC(=O)c3cc4ccccc4s3)ccc2n1 | 100 | 99 | 100
10 | COc1cc(C(=O)N2CCOC(CCN3CCC(Cc4ccc(F)cc4)CC3)(c3ccc(Cl)c(Cl)c3)C2)cc(OC)c1OC (configuration not stated) | 88 | 58 | 44
11 | O=C([C@H]1CCCCN1c1ccc([N+](=O)[O-])c2ccccc12)N1CCN(c2ncccn2)CC1 | 97 | 5 | 50
12 | Cc1cccc2nc(-c3cccc(-c4cccc(NC(=O)c5cccnc5)c4)c3)[nH]c12 | 100 | 56 | 28
13 | CC(CCc1ccccc1)NCC(O)c1cccc([N+](=O)[O-])c1 (configuration not stated) | 97 | 98 | 0
14 | COc1ccc(C(O)CNC(C)CCc2ccccc2)cc1C(F)(F)F.Cl (configuration not stated) | 99 | 100 | 3
15 | CCCCCN1CCCCC(NS(=O)(=O)c2ccc(C(=O)Nc3ccc(C(F)(F)F)cc3)cc2)C1.O=C(O)C(F)(F)F (configuration not stated) | 89 | 0 | 34
16 | CCNC[C@H]1CCCN1CCOc1ccc(-n2cnc3cc(-c4ccc(Cl)cc4)sc3c2=O)cc1OC.O=C(O)C(F)(F)F | 97 | 39 | 53
17 | CCN(CC)CCN(CCCc1ccc(-c2ccc(C(F)(F)F)cc2)cc1)C(=O)Cn1c(CCc2cccc(F)c2F)nc(=O)c2ccccc21.O=C(O)C(O)C(O)C(=O)O | 100 | 49 | 37
18 | O=C(/C=C/c1ccc([N+](=O)[O-])cc1)N1CCC(CCN2CCC(c3c[nH]c4ccccc34)CC2)CC1 | 100 | 48 | 60
19 | C#Cc1cccc(NC(=O)[C@H](CC2CCCCC2)Nc2ccc(C#N)c3ccccc23)c1.O=C(O)C(F)(F)F | 100 | 99 | 48
20 | COC(=O)c1ccc2c(c1)nc(Nc1cccc(F)c1)n2CC(O)c1ccccn1 (configuration not stated) | 99 | 96 | 0

Row | Structure (SMILES) | Inhibition (Plasmodium falciparum [1]) [%] | Inhibition (Plasmodium falciparum [2]) [%] | Inhibition (HepG2) [%]
21 | COc1ccc2ncc(F)c(CCN3C[C@H](CNCc4cc(C#N)c5c(c4)OCCO5)[C@H](O)C3)c2n1.Cl | 100 | 64 | 7
22 | COc1cc(OC)cc(C(=O)Nc2cccc(-c3cn4ccc(C)cc4n3)c2)c1 | 86 | 45 | 4
23 | O=C(O)C1Cc2c([nH]c3ccccc23)C(c2ccc(Cl)cc2Cl)N1 (configuration not stated) | 91 | 100 | 7
24 | COc1ccc2ncc(F)c(CCN3CCC(NCc4cc(OC)c5c(c4)OCCO5)CC3)c2n1.Cl | 100 | 53 | 0
25 | Cl.Clc1ccc(OC2CCC(Cn3ccnc3)(c3ccc(Cl)cc3Cl)CC2)c(Cl)c1 (configuration not stated) | 98 | 86 | 4
26 | COC(=O)c1cccc(CNCc2cccc(-c3cccc(-c4nc5cccc(C)c5[nH]4)c3)c2)c1.O=C(O)C(F)(F)F | 100 | 47 | 0
27 | CC(C)c1ccc(CN2CCC(CNC(=O)c3cc(-c4ccc(N(C)C)cc4)cs3)C2)cc1.O=C(O)C(F)(F)F (configuration not stated) | 83 | 32 | 36
28 | Cc1noc(-c2ccc3c(c2)CCN(CCC2CCC(NC(=O)/C=C/c4ccc(F)cc4)CC2)CC3)n1.Cl (configuration not stated) | 91 | 39 | 44
29 | Cc1cc(N2CC=CCC2)nc(NC(=N)Nc2ccc(Cl)cc2)n1 | 100 | 78 | 0
30 | Cc1cccc2nc(-c3cccc(-c4cccc(NC(=O)NCc5ccccc5)c4)c3)[nH]c12 | 94 | 27 | 12
31 | CN1CCN(Cc2cc3cc(NC(=O)/C=C/c4ccc(Cl)cc4)ccc3s2)CC1.Cl | 100 | 20 | 51
32 | Cl.Fc1cccc(COc2ccc(Nc3ncnc4ccc(-c5nnc(C(F)(F)F)o5)cc34)cc2Cl)c1 | 100 | 77 | 14
33 | O=C(NC1CCCc2ccccc21)[C@@H]1CCCN1C(=O)c1ccc(O)c(-c2cccc([N+](=O)[O-])c2)c1 (some centres not stated) | 99 | 99 | 0
34 | O=C(O)C(F)(F)F.c1cc(CNCC2CCCO2)cc(-c2ccc(-c3nc4ccccc4[nH]3)s2)c1 (configuration not stated) | 95 | 30 | 8
35 | CC1CCCN(C(=O)c2cc(-c3ccccn3)nc3c(Cl)cccc23)C1 (configuration not stated) | 86 | 9 | 2
36 | Cc1cccc2nc(-c3ccc(-c4ccc(C(=O)NCCN5CCCC5)cc4)cc3)[nH]c12 | 100 | 77 | 25
37 | CCC[C@@H]([C@@H](CC1CCC(C)CC1)C(=O)N[C@@H](CO)C(=O)Nc1nccs1)N(O)C=O (some centres not stated) | 100 | 84 | 0
38 | CS(=O)(=O)CCOCc1ccc(-c2ccc3ncnc(Nc4ccc(OCc5cccc(F)c5)c(Cl)c4)c3c2)o1 | 96 | 43 | 1
39 | Cc1ccccc1CNC(=O)Nc1cccc(-c2csc(NC(=N)N)n2)c1 | 99 | 14 | 2
40 | COc1ccc(CCNC(=O)c2ccc(-n3cc(NC(=O)c4cccnc4)cn3)cc2)cc1OC | 90 | 89 | 17

Row | Structure (SMILES) | Inhibition (Plasmodium falciparum [1]) [%] | Inhibition (Plasmodium falciparum [2]) [%] | Inhibition (HepG2) [%]
41 | Br.Oc1cccc2c1CC(NCc1ccccc1)CC2 (configuration not stated) | 90 | 24 | 4
42 | CC1(C)OC[C@]2(C)[C@@H](CC[C@]3(C)C4=CC(=O)CCC4CC[C@@H]23)O1 (some centres not stated) | 97 | 95 | 0
43 | O=C(NCCCCN1CCC(c2ccc3c(c2OCCO)CCCC3)CC1)c1sc(-c2ccc(C(F)(F)F)cc2)nc1CO | 95 | 20 | 37
44 | O=C(NC1CCC(N2CCCC(OCc3ccccc3)C2)CC1)c1cc2ccccc2[nH]1 (configuration not stated) | 94 | 11 | 38
45 | O=C(Nc1cccc(-c2nc3ccccc3s2)c1)c1ccccc1[N+](=O)[O-] | 85 | 9 | 0
46 | O=C(NCc1ccc(Cl)c(Cl)c1)c1ccc(-c2nc3cc(F)c(F)cc3[nH]2)cc1 | 81 | 12 | 0
47 | O=S(=O)(c1csc2ccccc12)N(CCC(O)(C(F)(F)F)C(F)(F)F)Cc1cccc(O)c1 | 100 | 100 | 0
48 | CCCc1ccc(NC(=O)c2cccc(CN3CCCN(Cc4cccc(C#N)c4)CC3)c2)cc1.O=C(O)C(F)(F)F | 85 | 0 | 20
49 | O=C(/C=C/c1ccc2ccccc2c1)NCC1(c2ccc(-c3ccccc3)cc2)CCOCC1 | 95 | 34 | 9
50 | O=C(O)C(F)(F)F.O=S(=O)(NCCN1CCCC1)c1ccc(-c2ccc(CN3Cc4ccccc4C3)cc2)s1 | 89 | 18 | 19
51 | CC(C)c1ccc(CN2CCC(NC(=O)c3ccc(-c4cccc(Cl)c4)s3)CC2)cc1.O=C(O)C(F)(F)F | 82 | 6 | 50
52 | CCCc1cc(=O)[nH]c(-n2nc(C)cc2NC(=O)C(CC)c2ccccc2)n1 (configuration not stated) | 94 | 63 | 41
53 | c1cncc(-c2cc(N3CCCCC3)nc(-c3ccncc3)n2)c1 | 99 | 46 | 18
54 | Cc1ccc(/C=C/C(=O)NCCCCCN2CCC(c3c[nH]c4ccccc34)CC2)cc1 | 86 | 7 | 36
55 | CC(C)(C)c1cc(CN2CCN(Cc3ccccc3)CC2)cc(C(C)(C)C)c1O | 97 | 0 | 9
56 | OCc1ccc(-c2cncc(Nc3cccc(Cl)c3)c2)cc1 | 95 | 100 | 4
57 | Cc1cccc(C)c1C1CCN(C2CCC(NC(=O)/C=C/c3ccccc3)CC2)CC1 (configuration not stated) | 100 | 45 | 42
58 | O=C(/C=C/c1ccc(Cl)c(Cl)c1)NCCCCCN1CCC(NC(=O)Nc2ccc(C(F)(F)F)cc2)C1 (configuration not stated) | 100 | 6 | 11
59 | O=C(CC1CCCC1)Nc1ccc2c(c1)CCC2 | 93 | 0 | 0
